Source: PubChem (NMMLSC)
RGS7-Gao – regulators of human RGS7-Galphao interaction | Multiplexed bead flow cytometry, RGS7-Galphao binding; actives lie on both sides | binding response (% of control), % at 10 µM | actives 0.35% (n = 220,000); in the data active means binding response below about 49% or above about 150%; inconclusive means no clear call, values can overlap the other calls; inactive means in between;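 further: fluorescent Galphao held in activated GDP-AlF4 state binding bead-coupled RGS7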
Target sequence (P09471 whole entry, looked up): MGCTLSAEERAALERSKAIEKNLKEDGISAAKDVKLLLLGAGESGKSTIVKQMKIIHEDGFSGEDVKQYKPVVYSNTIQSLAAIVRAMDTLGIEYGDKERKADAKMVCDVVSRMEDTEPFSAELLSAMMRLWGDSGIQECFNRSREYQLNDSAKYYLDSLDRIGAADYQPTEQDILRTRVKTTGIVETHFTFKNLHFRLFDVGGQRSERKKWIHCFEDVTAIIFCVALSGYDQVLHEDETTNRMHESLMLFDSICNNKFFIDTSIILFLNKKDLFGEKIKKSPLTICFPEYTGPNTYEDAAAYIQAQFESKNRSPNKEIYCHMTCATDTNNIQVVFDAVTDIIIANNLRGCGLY
GSH bead fluor – compound fluoresces at 488/530 nm on GSH beads | GSH beads flow cytometry, compound fluorescence 488/530 nm; stronger effect = higher value | AID 1776 | actives 0.25% (n = 190,000) | fluorescence (KMESF) at 10 µM; in the data active means fluorescence above about 89;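 further: glutathione beads carrying GST-tagged Bcl family fusion proteins plus one bare bead set; values are compound well signal with DMSO vehicle wells as background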
RGS4-Gao reg – human RGS4-Galphao interaction regulation | P09471 | Multiplexed bead flow cytometry, RGS4-Galphao binding; actives lie on both sides | binding response (% of control), % at 10 µM | actives 0.33% (n = 220,000); in the data active means binding response below about 49% or above about 150%; inactive means in between;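 further: fluorescent Galphao activated with aluminum fluoride binding bead-coupled RGS4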
Avidin bead fluor – avidin bead compound fluorescence profile; Avidin beads, compound fluorescence 488/530 nm, flow cytometry; stronger effect = higher value; fluorescence (KMESF) at 10 µM; actives 0.38% (n = 220,000); AID 1775; in the data active means fluorescence above about 47
RGS8-Gao reg – human RGS8-Galphao interaction regulation. P09471. multiplexed bead flow cytometry, RGS8-Galphao binding; actives lie on both sides. response (percent of control binding), % at 10 µM. actives 0.34% (n = 220,000); in the data active means response below about 60% or above about 140%; inactive means in between;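 further: Galphao activated as the GDP aluminium fluoride complex binding bead-coupled RGS8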
RGS16-Gao – RGS16-Galphao interaction regulator (human); bead-based flow cytometry RGS16-Galphao binding, fluorescence; actives lie on both sides; actives 0.38% (n = 220,000); O15492+P09471; binding response (% of control), % at 10 µM; AID 1441;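 further: Galphao activated by GDP with aluminum fluoride before binding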
Target sequence (O15492 whole entry, looked up): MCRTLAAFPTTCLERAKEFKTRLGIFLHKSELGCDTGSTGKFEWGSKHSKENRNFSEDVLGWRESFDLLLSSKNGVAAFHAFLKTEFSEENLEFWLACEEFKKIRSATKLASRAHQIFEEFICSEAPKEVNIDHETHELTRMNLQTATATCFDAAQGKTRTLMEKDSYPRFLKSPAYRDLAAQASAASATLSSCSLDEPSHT
Target sequence (P09471 whole entry, looked up): as the sequence (P09471 whole entry, looked up) above
RGS4-Gao HTS – regulators of human RGS4-Galphao interaction. shares compounds with RGS16-Gao. multiplexed bead flow cytometry, RGS–Galpha-o binding. RGS4–Galpha-o binding response, % at 10 µM. actives 99% (n = 1,600). AID 1504;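 further: fluorescently labeled Galpha-o bound to GDP with aluminium fluoride binding biotinylated RGS beads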
Biotin-avidin – interferes with biotinylated probe binding to avidin beads | shares compounds with RGS16-Gao | streptavidin beads, fluorescein-biotin binding, flow cytometry | inhibition, % at 10 µM | 1,700 tested, under 10 active | AID 1783;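 active means inhibition above 50%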;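 further: median green fluorescence of gated singlet beads compared with DMSO control wells; 0% = DMSO wells and 100% = complete loss of bead fluorescence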
RGS8-Gao confirm – confirmation of regulators of human RGS8-Galphao interaction | shares compounds with RGS16-Gao | bead-based flow cytometry RGS8-Galphao binding, fluorescence; actives lie on both sides | binding response (% of control), % at 10 µM | actives 3% (n = 1,700) | AID 1836; in the data active means binding response below about 72% or above about 130%; inactive means in between;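 further: Galphao activated as GDP AlF4 complex before binding bead RGS8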
RGS7-Gao confirm – RGS7-Galphao interaction regulation, single point confirmation | shares compounds with RGS16-Gao | bead-based flow cytometry RGS7-Galphao binding; actives lie on both sides | response (percent of control binding), % at 10 µM | actives 7.8% (n = 1,700) | AID 1837; in the data active means response below about 75% or above about 130%; inactive means in between;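 further: fluorescent Galphao activated with GDP and aluminum fluoride binding bead-coupled RGS7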
RGS16-Gao single – RGS16-Galphao interaction regulation, single point confirmation; shares compounds with RGS16-Gao; bead-based flow cytometry, RGS16-Galphao binding; actives lie on both sides; actives 4% (n = 1,700); response (% of control binding), % at 10 µM; in the data active means response below about 74% or above about 130%; inactive means in between;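 further: Galphao activated as the GDP aluminium fluoride complex binding bead-coupled RGS16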
RGS4-Gao confirm – RGS4-Galphao interaction regulation, single point confirmation. shares compounds with RGS16-Gao. RGS4-Galphao binding, multiplexed bead flow cytometry; actives lie on both sides. binding response (% of control), % at 10 µM. actives 4% (n = 1,700). AID 1840; in the data active means binding response below about 74% or above about 130%; inactive means in between
RGS19-Gao single – confirmation of regulators of human RGS19-Galphao interaction | shares compounds with RGS16-Gao | AID 1841 | response (percent of control binding), % at 10 µM | bead-based flow cytometry RGS19-Galphao binding; actives lie on both sides | actives 5% (n = 1,700); in the data active means response below about 50% or above about 160%; inactive means in between;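 further: 100% = no compound control and 0% = blank background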
An asterisk follows results filed as active; [ ] = another dose, or the depositor's remark. This is a sample that favours compounds with a hit; in the whole collection about 1.2% have one here. Unless noted, how the calls were made is not given here.

For C/C(=N/NC(=O)CN1CCN(Cc2ccccc2Cl)CC1)c1ccco1 the results were RGS7-Gao inconclusive, RGS4-Gao reg 100, Avidin bead fluor 7, RGS8-Gao reg 100 and RGS16-Gao 100.
Cc1c(NC(=S)NC(=O)C(C)(C)C)c(=O)n(-c2ccccc2)n1C was read as RGS7-Gao 99, GSH bead fluor 8, RGS4-Gao reg 95, Avidin bead fluor 1, RGS8-Gao reg 89 and RGS16-Gao 63.
Screening O=C(NNC(=O)C1CC2CCC1C2)c1sc2ccccc2c1Cl (configuration not stated) returned RGS7-Gao 166*[activator], GSH bead fluor 17, RGS4-Gao reg 109, Avidin bead fluor 94*, RGS8-Gao reg 101, RGS16-Gao 103, RGS4-Gao HTS 109*, Biotin-avidin -2, RGS8-Gao confirm 101, RGS7-Gao confirm 102, RGS16-Gao single 104, RGS4-Gao confirm 103 and RGS19-Gao single 106.
Screening NNC(=O)c1csc(CS(=O)(=O)c2ccc(Cl)cc2)n1 returned RGS7-Gao inconclusive, RGS4-Gao reg 111, Avidin bead fluor 12, RGS8-Gao reg 86, RGS16-Gao 101, Biotin-avidin 0, RGS8-Gao confirm 109, RGS7-Gao confirm 116, RGS16-Gao single 111, RGS4-Gao confirm 111 and RGS19-Gao single 97.
C/C(=N/NC(=O)c1cc(-c2ccc(Br)s2)[nH]n1)c1ccco1 was read as RGS7-Gao 104, GSH bead fluor 32, RGS4-Gao reg 104, Avidin bead fluor 10, RGS8-Gao reg 106 and RGS16-Gao 114.
CCOC(=O)c1ccc[n+](CC(=O)c2ccccc2)c1 was read as RGS7-Gao 113, GSH bead fluor 14, RGS4-Gao reg 115, Avidin bead fluor 4, RGS8-Gao reg 54*, RGS16-Gao 14, RGS4-Gao HTS 115*, Biotin-avidin 0, RGS8-Gao confirm 100, RGS7-Gao confirm 100, RGS16-Gao single 102, RGS4-Gao confirm 99 and RGS19-Gao single 99.
Screening CC(=O)N1C=Cc2c(c(C)c3c([nH]c4ccccc43)c2C)C1 returned RGS7-Gao inconclusive, RGS4-Gao reg 103, Avidin bead fluor 8, RGS8-Gao reg 101 and RGS16-Gao 102.
O=C(O)c1cc(S(=O)(=O)N2CCOCC2)ccc1N1CCOCC1 was read as RGS7-Gao 101, GSH bead fluor 17, RGS4-Gao reg 99, Avidin bead fluor 10, RGS8-Gao reg 101 and RGS16-Gao 99.
Screening COc1ccc([N+](=O)[O-])cc1NC(=O)Cc1ccc(C)cc1 returned RGS7-Gao 79, GSH bead fluor 9, RGS4-Gao reg 84, Avidin bead fluor 6, RGS8-Gao reg 68, RGS16-Gao -0.2*, RGS4-Gao HTS 84*, Biotin-avidin 1, RGS8-Gao confirm 102, RGS7-Gao confirm 100, RGS16-Gao single 99, RGS4-Gao confirm 102 and RGS19-Gao single 86.
O=C(NC1CC1)c1ccc(C2SCC(=O)N2Cc2ccccc2)cc1 (configuration not stated) was read as RGS7-Gao 92, GSH bead fluor 19, RGS4-Gao reg 95, Avidin bead fluor 9, RGS8-Gao reg 98 and RGS16-Gao 97.
CC(C)CC(NC(=O)C(CC(C)C)NC(=O)OC(C)(C)C)C(=O)O (configuration not stated) was read as GSH bead fluor 17, Biotin-avidin 0, RGS8-Gao confirm 98, RGS7-Gao confirm 100, RGS16-Gao single 95, RGS4-Gao confirm 98 and RGS19-Gao single 87.
For Cc1cc(C)c(NC(=O)c2cnn(C)c2)c(C)c1 the results were RGS7-Gao 2.0*, GSH bead fluor 10, RGS4-Gao reg -6.8*, Avidin bead fluor -3, RGS8-Gao reg 4.6*, RGS16-Gao -386, Biotin-avidin 0, RGS8-Gao confirm 111, RGS7-Gao confirm 118, RGS16-Gao single 112, RGS4-Gao confirm 114 and RGS19-Gao single 101.
For COc1ccc(C(=O)C[n+]2ccc3c(c2)nc(-c2cc(OC)c(OC)cc2OC)n3C)cc1 the results were RGS7-Gao 68, GSH bead fluor 17, RGS4-Gao reg 75, Avidin bead fluor 5, RGS8-Gao reg 61, RGS16-Gao 18*, RGS4-Gao HTS 75*, Biotin-avidin 1, RGS8-Gao confirm 102, RGS7-Gao confirm 105, RGS16-Gao single 102, RGS4-Gao confirm 101 and RGS19-Gao single 98.
CCOC(=O)/C=C1\SCC(=O)N1CC(=O)Nc1ccc(C(C)C)cc1 was read as RGS7-Gao 110, GSH bead fluor 19, RGS4-Gao reg 114, Avidin bead fluor 5, RGS8-Gao reg 142*[activator], RGS16-Gao 301, RGS4-Gao HTS 114*, Biotin-avidin -1, RGS8-Gao confirm 99, RGS7-Gao confirm 100, RGS16-Gao single 97, RGS4-Gao confirm 99 and RGS19-Gao single 100.
`Cc1cn2c(N)c(C=C3C=C(Cl)C(=O)C(Cl)=C3)c(=O)nc2s1` gave RGS7-Gao 473*[activator], GSH bead fluor 13, RGS4-Gao reg 549*[activator], Avidin bead fluor 179*, RGS8-Gao reg 133, RGS16-Gao 444*[activator], Biotin-avidin 20, RGS8-Gao confirm 141*[activator], RGS7-Gao confirm active[activator], RGS16-Gao single 449*[activator], RGS4-Gao confirm 659*[activator] and RGS19-Gao single active[activator].
Screening O=[N+]([O-])c1ccccc1OCCOc1ccccc1[N+](=O)[O-] returned RGS7-Gao inconclusive, RGS4-Gao reg 99, Avidin bead fluor 7, RGS8-Gao reg 100 and RGS16-Gao 102.
